# Data from PubChem BioAssay AID504332 (National Center for Advancing Translational Sciences (NCATS), 2011).
# The whole screen tested about 350,000 compounds, of which about 31,000 (8.9%) were called active. Entries that show only a call come without a potency. Not shown: some 15% with an inconclusive outcome. The sample holds actives, similar compounds and a random draw of the others, so the mix is not that of the screen. Values without a mark were called inactive. The call rests on the fitted dose curve; in most records, active means well fitted inhibition curve with a large enough effect; inconclusive means small, poorly fitted or top-dose-only effect; inactive means no such curve, though single readings can be large or run the other way.
# Biological target: Histone-lysine N-methyltransferase EHMT2 (Homo sapiens) (UniProt Q96KQ7)
# Sequence (Q96KQ7 913-1193 limits assumed): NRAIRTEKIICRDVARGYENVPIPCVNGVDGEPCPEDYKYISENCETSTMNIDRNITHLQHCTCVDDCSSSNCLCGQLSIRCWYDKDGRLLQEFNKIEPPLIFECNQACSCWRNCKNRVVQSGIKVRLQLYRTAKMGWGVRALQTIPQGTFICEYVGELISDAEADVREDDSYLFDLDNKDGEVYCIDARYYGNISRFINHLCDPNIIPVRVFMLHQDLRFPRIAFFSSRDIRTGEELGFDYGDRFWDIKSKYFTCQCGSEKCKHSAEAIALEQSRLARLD
# Assay: qHTS Assay for Inhibitors of Histone Lysine Methyltransferase G9a; further: nearly all actives have a fitted effect of over 75% in size
# Details: G9a H3K9 monomethylation, AlphaScreen, 2 h; series mostly up to 59 µM
# Summary of the method: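 AlphaScreen detection with an anti-monomethyl H3K9 antibody quantified product after a 2 h room-temperature reaction containing 500 nM biotinylated H3K9 peptide, 20 µM SAM and 20 nM enzyme, which had been preincubated 15 min with compound.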
# Potency means the concentration at half of the fitted maximal effect.
Compound,"activity, negative = inhibition",Potency
CCC1(C)Cc2c(sc3nc(SC)nc(N)c23)CO1 (centres undefined),–,inactive
CN1CN(C)c2ccc([N+](=O)[O-])c3cccc1c23,–,50.1 µM (active)
Cc1ccc(CSc2nc3cccnc3n2Cc2ccc(C(=O)NC3CC3)cc2)cc1,–,inactive
COc1cc(Cl)ccc1Nc1ncc(C(=O)N2CCN(c3ccccc3OC)CC2)c2ccccc12,–,inactive
CCOC(=O)N1CCN(CC(=O)Nc2cc(C)nn2-c2nc3ccccc3s2)CC1,–,inactive
CCOC(=O)C(C)N(c1ccccc1Cl)S(C)(=O)=O (centres undefined),25.6% [at 12.7 µM],–
CC(C)(C)c1ccc(OC2=CS(=O)(=O)c3ccccc32)cc1,–,inactive
Cn1c(N)c(C(=O)COC(=O)/C=C/c2cccc(C(F)(F)F)c2)c(=O)n(C)c1=O,28.8% [at 2.33 µM],–
CCCCCCn1nnc2sc(-c3ccccc3)cc2c1=O,–,inactive
O=S(=O)(Nc1ccc2nc(-c3cccc(Cl)c3)oc2c1)c1ccccc1,–,inactive
CCOC(=O)c1c(N)n(-c2cccc(C)c2C)c2nc3ccccc3nc12,–,inactive
CCc1ccc2nc(N(CCCN(C)C)C(=O)c3ccc4c(c3)OCCO4)sc2c1,–,inactive
Cc1cc(C)n2nc(C(=O)N3CCN(Cc4ccc5c(c4)OCO5)CC3)nc2n1,–,inactive
CCOc1ccc(-c2nnc3ccc(SC)nn23)cc1,–,inactive
O=C(CN1C(=O)c2cccnc2Oc2ccc(Cl)cc21)NCCc1ccccc1,–,inactive
Cc1cccc(NC(=S)NCCc2ccc(Cl)cc2)c1C,–,inactive
CC(C)NC(=O)c1nn(-c2ccccc2F)nc1CO,–,inactive
CCOc1ccc(CCNC(=O)CN2C(=O)NC3(CCc4ccccc43)C2=O)cc1OCC (centres undefined),–,inactive
Cc1ccc(-n2cnc3cc(C(=O)NCCC4=CCCCC4)ccc32)cc1Cl,–,inactive
Cc1ccc(S(=O)(=O)N2CCN(CC(=O)N/N=C/c3ccc(Br)s3)CC2)cc1,–,inactive
Cc1sc(NC(=O)c2ccc3ncsc3c2)c(C(N)=O)c1C,–,inactive
COc1ccc(Cl)cc1-n1c(=S)sc2c(=O)n(-c3ccc(F)cc3)c(SCC(=O)O)nc21,–,28.2 µM (active)
Cc1ccc(N2C(=O)CC(NCc3ccc4c(c3)OCO4)C2=O)cc1Cl (centres undefined),–,39.8 µM (active)
CCOC(=O)N1CCN(CCC(=O)Nc2cc(OC)ccc2OC)CC1,–,inactive
O=C1c2ccccc2NC(c2ccc(-c3cccc(Cl)c3)o2)N1O (centres undefined),25.2% [at 12.7 µM],–

Compound,"activity, negative = inhibition",Potency
COc1ccc2c(c1)cc1n2CCN=C1NN,–,39.8 µM (active)
CC(OC(=O)CNC(=O)c1ccco1)C(=O)Nc1ccc(Cl)cn1 (centres undefined),–,inactive
CCCN(CC(=O)Nc1ccccc1C)C(=O)c1cc(=O)[nH]c2ccccc12,–,inactive
COCCCC1CCN(C(=O)C2CCC(=O)N(C3CCCCCC3)C2)CC1 (centres undefined),–,inactive
COc1ccc(S(=O)(=O)Nc2ccccc2C(=O)N2CCCC2)cc1C,–,inactive
CC(C)C(c1nnnn1C1CCCCC1)N1CCN(C(=O)c2ccco2)CC1 (centres undefined),8.41% [at 102 µM],–
COc1cc(C(=O)N2CCN(c3ccc(Nc4ccc(C)cc4)nn3)CC2)cc(OC)c1OC,–,inactive
O=C(CNC(c1ccccc1)c1ccccc1)Nc1ccc(F)cc1,–,inactive
Cc1ccc(Cn2c(CNC(=O)Cc3cccc(C)c3)nc3cccnc32)cc1,–,inactive
COC(=O)c1ccc(CN2CCCC(C(=O)Nc3cccc(-n4cnnn4)c3)C2)cc1 (centres undefined),6.29% [at 102 µM],–
Cn1ccnc1SCC(=O)Nc1ccc2c(c1)OCCO2,–,inactive
CC(=O)Nc1ccc(S(=O)(=O)N2CCn3cccc3C2C)cc1 (centres undefined),-104% [at 12.7 µM],–
O=C(Nc1cccc([N+](=O)[O-])c1)Nn1cnnc1,–,inactive
C=CCNC(=S)N/N=C/c1ccc(OCc2ccccc2)cc1,–,inactive
CCc1n[nH]c(=S)n1/N=C/c1c[nH]c2ccc(Br)cc12,–,8.91 µM (active)
Cc1ccccc1N1CC(C(=O)Nc2nnc(SCCC3OCCO3)s2)CC1=O (centres undefined),–,25.1 µM (active)
CCN(CCCNC(=O)Cn1ncc2c([nH]c3ccccc32)c1=O)c1cccc(C)c1,–,inactive
CCOC(=O)c1cccc(NC(=O)Cn2cnc3nc4c(cc3c2=O)CCCC4)c1,–,inactive
Cc1ccc(-c2noc(C3CCCN(C(=O)c4cccc(Cl)c4)C3)n2)o1 (centres undefined),–,39.8 µM (active)
CCOC(=O)c1[nH]c(C)c(CCC(=O)N2CCN(c3ccccc3)CC2)c1C,–,inactive
O=C(c1cn(-c2ccccc2)nc1-c1cccnc1)N1CCCCC1,–,inactive
CCN(/N=C/c1ccccc1)c1cc(=O)n(C)c(=O)[nH]1,–,inactive
Cc1cc(NC(=O)CN2CCC(O)(c3cccc(F)c3)CC2)no1,–,8.91 µM (active)
CCOc1cc(/C=C/c2nc3ccccc3c(=O)[nH]2)cc(Br)c1OC,–,50.1 µM (active)
